Out of some 97,000 compounds screened, about 810 (0.84%) were called active. Rule as the data show it: active = inhibition above about 19%; inactive = the rest. This excerpt belongs to a sample that is enriched for actives.
These compounds were tested against Focal adhesion kinase 1 (Homo sapiens) (UniProt Q05397) (assay: human PTK2 enzyme activity blockers – biochemical, primary screen (AID 727;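 also: 0% = DMSO and 100% = reference compound high control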)). Details: biochemical FAK kinase activity assay; hits give high values;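 tested at 7 µM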.
Chain of Focal adhesion kinase 1 (Homo sapiens) (Q05397 whole entry, looked up): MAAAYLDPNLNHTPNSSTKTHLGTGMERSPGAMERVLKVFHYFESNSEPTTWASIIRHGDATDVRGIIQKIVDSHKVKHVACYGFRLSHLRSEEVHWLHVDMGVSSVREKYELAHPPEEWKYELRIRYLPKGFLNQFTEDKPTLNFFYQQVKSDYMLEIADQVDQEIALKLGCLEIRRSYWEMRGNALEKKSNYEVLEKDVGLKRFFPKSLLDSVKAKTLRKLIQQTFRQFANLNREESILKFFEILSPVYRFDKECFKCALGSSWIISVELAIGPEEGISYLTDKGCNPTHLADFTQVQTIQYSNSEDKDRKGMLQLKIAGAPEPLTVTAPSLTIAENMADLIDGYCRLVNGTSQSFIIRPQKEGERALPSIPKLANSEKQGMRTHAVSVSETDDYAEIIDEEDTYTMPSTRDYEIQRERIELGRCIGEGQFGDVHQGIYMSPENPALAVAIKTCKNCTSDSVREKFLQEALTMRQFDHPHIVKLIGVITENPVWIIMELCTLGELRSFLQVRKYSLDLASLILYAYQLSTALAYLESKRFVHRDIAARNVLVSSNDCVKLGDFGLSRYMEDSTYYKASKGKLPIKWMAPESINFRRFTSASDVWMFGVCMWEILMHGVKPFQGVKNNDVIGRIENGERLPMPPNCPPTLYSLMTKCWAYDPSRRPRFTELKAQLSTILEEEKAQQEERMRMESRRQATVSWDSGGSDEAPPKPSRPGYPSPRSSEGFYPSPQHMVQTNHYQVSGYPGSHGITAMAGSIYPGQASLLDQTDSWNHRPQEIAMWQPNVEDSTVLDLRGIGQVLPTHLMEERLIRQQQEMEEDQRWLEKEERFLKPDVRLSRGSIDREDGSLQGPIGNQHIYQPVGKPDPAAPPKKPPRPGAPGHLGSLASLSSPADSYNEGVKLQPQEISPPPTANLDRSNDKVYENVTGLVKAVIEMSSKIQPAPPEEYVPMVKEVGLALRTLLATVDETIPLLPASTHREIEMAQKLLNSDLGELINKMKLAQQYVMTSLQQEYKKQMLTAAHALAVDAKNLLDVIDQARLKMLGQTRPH
`CCOC(=O)c1c(NC(=O)CSc2nnc(CNc3ccc(C)cc3C)o2)sc(C)c1C` was tested, and the inhibition was 0.35% (inactive).
In the case of `Cc1nn(-c2ccccc2)c(Cl)c1C(=O)Nc1ccccc1`, the inhibition is reported as 1.43% (inactive).
With `CCc1nnc(NC(=O)c2cccs2)s1` the inhibition was -4.62% (inactive).
In the case of `CCN(CC)c1nc(-c2ccccc2)cc(C(F)(F)F)c1C#N`, the inhibition is reported as 4.59% (inactive).
For `Cc1cccc(NC(=S)N2CCC(c3nc4ccccc4s3)CC2)c1`, the inhibition was 0.28% (inactive).
With `Cc1ccc(/C=N\n2c(-c3ccccc3)n[nH]c2=S)s1` the inhibition was 0.69% (inactive).
`CN(Cc1ccccc1)C(=O)COc1ccccc1` was tested, and the inhibition was -1.65% (inactive).
`COc1ccc(OC)c(N=Cc2c(O)[nH]c3ccccc23)c1` was tested, and the inhibition was 13.7% (inactive).
In the case of `Cc1nc(N2CCOCC2)nc2c1CCCC2`, the inhibition is reported as -0.58% (inactive).
`CC(=O)c1ccc(Cc2ncc(C(F)(F)F)cc2Cl)s1` was tested, and the inhibition was 32.1% (active).
In the case of `Cn1cccc1C(=O)Nc1nccs1`, the inhibition is reported as 25.5% (active).
For `CCC(=O)Nc1ccc2c(c1)nc(CCN1CCN(C)CC1)n2C`, the inhibition was -1.8% (inactive).
`O=C(c1ccc2c(c1)C(=O)N(c1ccc(Cl)cc1)C2=O)N1CCN(c2ccccn2)CC1` was tested, and the inhibition was 22.9% (active).
`C/C=C/C(=O)OCC(=O)Nc1ccc(F)cc1Cl` was tested, and the inhibition was -4.03% (inactive).
With `CC(=O)c1cccc(NC(=O)N2CCCC2C(=O)NCCc2ccccc2)c1` (stereo not given) the inhibition was -0.1% (inactive).
With `CCNC(=O)c1sccc1-n1cccc1` the inhibition was -1.65% (inactive).
In the case of `Cn1c(SCC(=O)C(C)(C)C)nnc1-c1ccccn1`, the inhibition is reported as -1.08% (inactive).
In the case of `COc1ccc(-c2[nH]nc(-c3ccccc3)c2-c2nc3ccccc3[nH]2)cc1`, the inhibition is reported as -5.4% (inactive).
In the case of `CCOc1ccc(N=Cc2c(O)n(-c3cccc(C)n3)c(=O)c3ccccc23)cc1`, the inhibition is reported as -4.03% (inactive).
`Cc1nnc2sc(-c3ccco3)nn12` was tested, and the inhibition was 0.33% (inactive).
For `COc1ccccc1N(C)S(=O)(=O)c1ccc(C(=O)N2CCC(C(N)=O)CC2)cc1`, the inhibition was -1.2% (inactive).
`CCC(C)(C(=O)NC1CCCCC1)N(C)C(=O)c1ccc2c(c1)OCO2` (stereo not given) was tested, and the inhibition was -1.51% (inactive).
In the case of `Cc1c(NC(=O)CCCOc2ccccc2)cccc1[N+](=O)[O-]`, the inhibition is reported as 5.03% (inactive).
For `O=[N+]([O-])c1ccc(C=Nc2ccc(Cl)cc2Cl)s1`, the inhibition was 20.7% (active).
With `Cn1c2ccccc2n2c(=O)c(=O)n(CC(=O)c3ccc(F)cc3)nc12` the inhibition was -3.16% (inactive).
With `CC1Cc2ccccc2N1C(=O)c1cc2sccc2n1Cc1ccccc1` (stereo not given) the inhibition was -0.85% (inactive).
In the case of `Cc1cc2cc3c(N)[nH]nc3nc2cc1C`, the inhibition is reported as 38.5% (active).
For `O=C(CSc1nc2[nH]ncc2c(=O)n1-c1ccccc1)N1CCCc2ccccc21`, the inhibition was 0.8% (inactive).
For `O=C(CSc1nnnn1-c1ccccc1)NCc1ccco1`, the inhibition was 5.37% (inactive).
In the case of `O=c1c2c(nc3nc[nH]n13)CCC2`, the inhibition is reported as -0.92% (inactive).
For `CCN1CCN(c2ccc([N+](=O)[O-])cc2C(=O)c2ccc(Cl)cc2)CC1`, the inhibition was -2.69% (inactive).
With `COc1ccc(CCn2c(=N)c(C(=O)NCc3ccco3)cc3c(=O)n4cccc(C)c4nc32)cc1` the inhibition was 1.33% (inactive).
`COc1ccc(/C(N)=N/OC(=O)Oc2ccccc2)cc1` was tested, and the inhibition was 0.12% (inactive).
For `Cc1cccc(N2CCN(C(=O)CN(C)S(=O)(=O)c3ccc4c(c3)CCC(=O)N4)CC2)c1C`, the inhibition was 4.5% (inactive).
With `CCOC(=O)c1c(N)sc(C(C)=O)c1C` the inhibition was -0.36% (inactive).
With `COC(=O)c1c(NC(=O)CSc2nncs2)sc2c1CCCCC2` the inhibition was 19.5% (active).
With `O=C(Nc1ccc(F)c(Cl)c1)C1CCN(S(=O)(=O)c2cccnc2)CC1` the inhibition was 5.16% (inactive).
In the case of `Nc1nc(SCc2ccccc2Cl)n[nH]1`, the inhibition is reported as 1.47% (inactive).
With `Cc1cc(C)n(-c2nc(SCC(=O)N3CCCC3)c3c4c(sc3n2)CCCC4)n1` the inhibition was 1.79% (inactive).
`Cc1ccc(S(=O)(=O)/N=C(/Nc2ccccn2)c2ccc(Cl)cc2)cc1` was tested, and the inhibition was -9% (inactive).
With `CCn1nnnc1SCC(=O)c1ccc(C)cc1C` the inhibition was 21.8% (active).
For `N=c1c2c3c(sc2nc2n1CCCCC2)CCCC3`, the inhibition was 0.27% (inactive).
For `COc1cc(OC)c(NC(=O)c2ccc(Br)o2)cc1Cl`, the inhibition was 2.86% (inactive).
For `Cc1nn(C)c(Oc2ccccc2)c1CCNS(=O)(=O)c1ccc(F)cc1`, the inhibition was 0.76% (inactive).
With `CCOC(=O)CSc1nc2ccc(C)cc2[nH]1` the inhibition was -1.86% (inactive).
`CCN(CC)Cc1cc(C(C)=O)ccc1O` was tested, and the inhibition was -1.48% (inactive).
For `CSc1ccccc1C(=O)Nc1cccc(C(C)=O)c1`, the inhibition was 2.46% (inactive).
In the case of `CNC(=O)c1csc(-c2ccccc2)n1`, the inhibition is reported as -0.71% (inactive).
`COc1ccc(C)cc1N(C)C(=O)c1coc(=O)c2ccccc12` was tested, and the inhibition was 1.58% (inactive).
With `Cc1ccccc1OC(=O)Cn1c(C(F)(F)F)nc2ccccc21` the inhibition was -3.25% (inactive).
With `Cc1cc(C)nc(-n2nc(C)cc2NC(=O)c2ccc(Br)o2)n1` the inhibition was 19.6% (active).
`COc1cc(N=Cc2c(O)[nH]c3ccccc23)cc(OC)c1OC` was tested, and the inhibition was 73.4% (active).
In the case of `CCOC(=O)c1cc(C#N)c(N2CCCCC2)nc1-c1ccccc1`, the inhibition is reported as 4.29% (inactive).
For `Cc1nonc1NC(=O)c1ccccc1Br`, the inhibition was -1.88% (inactive).
With `CC(C)CC[n+]1ccn(C2=C([O-])c3ccccc3C(=O)/C2=N\S(=O)(=O)c2ccccc2)c1` the inhibition was 0.45% (inactive).
With `CN(CC(=O)Nc1cccc2c1CCCC2)S(=O)(=O)c1ccc(Cl)cc1` the inhibition was 2.06% (inactive).
`CCc1nnc(NC(=O)c2nc3nccc(C)n3n2)s1` was tested, and the inhibition was -3.17% (inactive).
With `CC(c1ccccn1)N(CCN(C)C)C(=S)Nc1ccccc1F` (stereo not given) the inhibition was -1.18% (inactive).
`CCn1c(SCc2ccc(C)cc2)nnc1-c1nn(-c2ccccc2)ccc1=O` was tested, and the inhibition was 3.11% (inactive).
`CCCc1ccc(OCc2ccc(C(=O)N/N=C/c3cccc([N+](=O)[O-])c3)o2)c(OC)c1` was tested, and the inhibition was 1.02% (inactive).
For `COc1ccc(S(=O)(=O)N/N=C\c2ccc(OC)c(COc3ccc(C)cc3[N+](=O)[O-])c2)cc1`, the inhibition was 2.51% (inactive).
For `O=C1C2N=NN(CC(=O)N3N=C(c4cccc5ccccc45)CC3c3ccccc3)C2C(=O)N1c1ccccc1` (stereo not given), the inhibition was 1.07% (inactive).
With `Cc1cc(NC(=O)c2cnn3cccnc23)n(-c2ccccc2)n1` the inhibition was 20.4% (active).
For `CCc1ccccc1NC(=O)CSc1nnc([C@@H](NC(=O)OC(C)(C)C)C(C)CC)o1` (stereo not given in full), the inhibition was 25.9% (active).
With `COc1cc(C2CC(=O)c3cnc(NC(C)=O)nc3C2)cc(OC)c1OC` (stereo not given) the inhibition was 0.08% (inactive).
`CCOc1cc2[nH]c(=S)n(Cc3ccc(C(=O)NCCOC)cc3)c(=O)c2cc1OCC` was tested, and the inhibition was 1.95% (inactive).
With `COc1ccc(C2C(C#N)=C(/N=C/N3CCOCC3)OC3=C2C(=O)CC(C)(C)C3)cc1OC` (stereo not given) the inhibition was 0.22% (inactive).
With `C#CCN(N(C)c1ncc(C(F)(F)F)cc1Cl)S(=O)(=O)c1ccc2ccccc2c1` the inhibition was -0.5% (inactive).
For `Cc1cccn2c(=O)c3cc(C(=O)N4COCC4(C)C)n(C)c3nc12`, the inhibition was 25.2% (active).
`O=C1CCN(C(=O)Nc2ccccc2)N1` was tested, and the inhibition was -0.01% (inactive).
